# Assay outcomes: PubChem, several laboratories
# A selection: hits, their analogues and other compounds. The true share with any hit is near 0.5%.
# phage Ecoli inh = E. coli growth loss with phage present; inhibition, % at 11.9 µM; growth absorbance; 360,000 compounds, 0.26% hits; in the data active means inhibition above about 11%
# E coli growth-1 = bacterial growth inhibition, counter-screen for AddAB inhibitors | inhibition, % at 11.9 µM | E. coli V3065 growth, OD600 absorbance, 18 h | AID 449728 | 330,000 compounds, 0.27% hits;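 active means inhibition above the campaign's mean inhibition across all tested compounds plus 3 SD, cut at about 9.9% in these data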;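 further: uninfected addAB+ strain grown without phage in ampicillin broth; 0% = DMSO wells and 100% = ciprofloxacin 0.95 µg/ml wells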
# E coli growth-2 = inhibitors of Escherichia coli growth; OD600, 23 h; hits give low values; OD600 absorbance (no concentration beside the values); 330,000 compounds, 0.21% hits;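 active means OD600 absorbance below the run mean of sample wells minus 3.6 SD, in any replicate, cut at about 0.56 in these data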
# AddAB inh = less growth of phage-infected E. coli with AddAB. 330,000 compounds, 0.29% hits. E. coli expressing H. pylori AddAB, absorbance growth. inhibition, % at 11.9 µM; in the data active means inhibition above about 12%;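 further: 0% = vehicle wells of infected cells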
# Tat export inh = blocks Tat-dependent protein export in E. coli; E. coli MC4100 TorA-mCherry Tat export, fluorescence; inhibition, % at 10 µM; 340,000 compounds, 0.036% hits;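 active means mean replicate inhibition at least 50% and at least half of replicates individually reaching 50%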;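 further: exported cargo escapes ClpAP degradation while cytoplasmic cargo is degraded and loses fluorescence; 0% = median of neutral control wells and 100% = median of NaSCN control wells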
# RecBCD conf = confirmation: growth loss of phage-infected RecBCD+ E. coli (RecBCD inhibitor screen) | shares compounds with phage Ecoli inh | E. coli V66 + T4 2- phage, growth OD | inhibition, % at 11.9 µM | 890 compounds, 45% hits | AID 651982;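 active means mean inhibition over triplicates exceeding the hit threshold derived in the original primary screen, cut at about 11% in these data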
# Ecoli viability = counter-screen for RecBCD inhibitors: inhibitors of bacterial viability | shares compounds with phage Ecoli inh | inhibition, % at 11.9 µM | 890 compounds, 29% hits | AID 651983 | E. coli viability, absorbance (OD) growth; in the data active means inhibition above about 20%;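 further: E. coli strain V66 grown with compound alone and no phage infection; 0% = bacteria with DMSO vehicle only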
# AddAB counter = growth loss of phage-infected AddAB E. coli, RecBCD counter-screen. shares compounds with phage Ecoli inh. E. coli expressing H. pylori AddAB + T4 phage, OD growth; gene 2 mutant T4, recBCD-deleted host. inhibition, % at 11.9 µM. 890 compounds, 45% hits. AID 651984;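 active means mean inhibition above the solvent-only control wells' mean plus 3 SD, cut at about 22% in these data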;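 further: higher means less bacterial growth from phage killing when AddAB is blocked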
# * = called active by the depositor; . = no result given.
SMILES,phage Ecoli inh,E coli growth-1,E coli growth-2,AddAB inh,Tat export inh,RecBCD conf,Ecoli viability,AddAB counter
Cc1ccc(CCNC(=O)c2cc(S(=O)(=O)N3CCOCC3)cn2C)cc1,1,1,0.71,0,-6,.,.,.
Cc1cc(Nc2ccccc2Cl)c2ccccc2n1,15*,2,0.63,1,-5,0,-1,9
CC(=O)NC(c1ccc(Cl)cc1)c1ccc2cccnc2c1O (stereo unspecified),20*,.,0.53,.,-10,12*,16,18
O=C(CSc1ccc(-c2ccccn2)nn1)Nc1cccc(F)c1,12*,11*,0.62,10,11,4,3,6
Cc1c(NC(=O)C(=Cc2cccs2)NC(=O)c2ccccc2)c(=O)n(-c2ccccc2)n1C,.,.,0.71,.,.,.,.,.
CCCCn1c(CNC(=O)Cc2ccccc2)nc2ccccc21,100*,-1,0.7,0,-3,-3,-3,3
CCCCn1nc(C(=O)NC(CCSC)c2nc3ccccc3[nH]2)c2ccccc2c1=O (stereo unspecified),.,.,0.72,.,.,.,.,.
O=[N+]([O-])c1cc([N+](=O)[O-])c(Oc2c(Cl)cccc2Cl)cc1NN1CCCCC1,13*,0,0.71,4,1,-3,-4,-1
CCN(CC)S(=O)(=O)c1cccc(C(=O)NN=Cc2ccc(N3CCOCC3)cc2)c1,.,.,0.67,.,.,.,.,.
O=C(O)CC1S/C(=N/N=Cc2ccc(-c3ccc(Cl)cc3[N+](=O)[O-])o2)NC1=O (stereo unspecified),.,.,0.66,.,.,.,.,.
Cc1cccc(N=Cc2nc(-c3ccccc3Br)oc2O)n1,.,.,0.73,.,.,.,.,.
O=C(O)c1ccc(NC(=S)NCc2ccccc2)cc1,1,0,0.67,3,-8,.,.,.
N#Cc1ccc(-c2nc3cc(Cl)ccc3c(=O)n2O)cc1,-6,-8,0.63,-7,3,.,.,.
CC(C)c1ccccc1NC(=S)NCc1nc2ccccc2[nH]1,3,0,0.68,0,-3,.,.,.
O=C(NC(Nc1nc2ccc([N+](=O)[O-])cc2s1)(C(F)(F)F)C(F)(F)F)c1ccccc1Cl,15*,11*,0.59,14*,-2,8,11,6
COCCN=c1scc(-c2ccco2)n1/N=C/c1ccc(O)c(O)c1O,9,5,.,9,12,.,.,.
CCC(C)[C@H](NC(=O)N1CCCCCC1)C(=O)O (stereo partly specified),-3,3,0.71,2,-2,.,.,.
C=CCN1C(=O)CSC1=NS(=O)(=O)c1ccc(Cl)cc1,.,.,0.65,.,.,.,.,.
CC(C)(C)OC(=O)n1cc(C=NNC(=O)c2ccco2)c2ccccc21,.,.,0.71,.,.,.,.,.
COc1cccc(N=Nc2ccc(O)c3ncccc23)c1,13*,7,.,8,-14,5,7,11
O=C(N/N=C/c1cc(Cl)ccc1O)C(=O)Nc1ccccc1OC(F)(F)C(F)F,16*,12*,.,12,-12,4,7,10
Oc1c(Cl)c(Cl)c2ncccc2c1Cl,4,.,0.68,.,0,.,.,.
O=[N+]([O-])c1cc2c(ccc3occc32)o1,101*,.,.,.,.,102*,103*,102*
CCCC(=O)NC(c1ccc(OC)c(OC)c1)c1cc(Cl)c2cccnc2c1O (stereo unspecified),14*,11*,0.66,8,-5,10,13,19
Cc1cc(-c2ccccc2)n(-c2cc(NN=Cc3ccccc3O)ncn2)n1,.,.,0.71,.,.,.,.,.
SMILES,phage Ecoli inh,E coli growth-1,E coli growth-2,AddAB inh,Tat export inh,RecBCD conf,Ecoli viability,AddAB counter
O=c1cc(-c2ccccc2)oc2cc(O)c(O)c(O)c12,12*,11*,0.69,12,10,6,9,7
CCC(=O)NC(C)c1cc(Cl)c2cccnc2c1O (stereo unspecified),7,-4,0.69,-4,0,.,.,.
Cc1cc2cc(CCNC(=O)c3cccs3)c(=O)[nH]c2cc1C,14*,7,0.69,11,-9,5,6,8
Cc1ccc(C(=O)Cn2c(=N)n(N)c3ccccc32)cc1,82*,0,0.69,3,-4,0,0,-4
C(=N\Nc1nncc2ccccc12)/c1ccccn1,19*,10*,.,9,-7,20*,27*,24*
CCOc1cccc(C=NNC(=O)C(=O)Nc2cccc(C(F)(F)F)c2)c1O,18*,.,.,.,.,11*,15,16
O=C(NN=Cc1coc2ccccc2c1=O)c1ccc(Cl)cc1,.,.,0.69,.,.,.,.,.
O=C(NNC(=O)c1cc(Cl)ccc1O)c1ccc(NS(=O)(=O)c2cccs2)cc1,11*,2,0.67,5,-20,3,3,2
O=C(N/N=C/c1sc2ccccc2c1O)c1cccc2ccccc12,13*,-1,.,6,-3,5,11,7
CCCOc1ccc(C(O)=C2C(=O)C(=O)N(CCCn3ccnc3)C2c2cccs2)cc1 (stereo unspecified),.,.,0.73,.,.,.,.,.
C=CCNC(=O)C(=O)NN=Cc1ccco1,.,.,0.75,.,.,.,.,.
O=c1[nH]cnc2c1ncn2C1OC(CO)C(O)C1O (stereo unspecified),3,.,0.67,.,0,.,.,.
Cc1c(Cl)cccc1NC(=S)NCc1ccc(F)cc1,5,1,0.68,4,-1,.,.,.
CC(C)(C)c1cc2nc3c(c(=O)n2[nH]1)CN(Cc1ccccc1)C3=O,12*,2,0.65,1,.,-1,0,-1
CN=c1scc(-c2cccs2)n1/N=C/c1ccc(O)c(O)c1O,13*,10,.,11,2,5,6,8
CN1CCSc2ccc(C(=O)Nc3ccc(Cl)cc3)cc21,100*,0,.,2,5,0,0,-3
O=C(N/N=C\c1ccc(F)cc1)c1ccc(F)cc1,5,-3,.,-1,1,.,.,.
COc1ccccc1C(=O)NNC(=S)NC(=O)c1cccs1,1,0,.,4,8,.,.,.
Cc1ccsc1C=NNC(=O)Cn1cnc2ccccc21,.,.,0.62,.,.,.,.,.
CCOC(=O)CCC(=O)O[C@H]1[C@H](O[C@@H]2[C@@H](C)[C@H](O[C@H]3C[C@@](C)(OC)[C@@H](O)[C@H](C)O3)[C@@H](C)C(=O)O[C@H](CC)[C@@](C)(O)[C@H](O)[C@@H](C)C(=O)[C@H](C)C[C@@]2(C)O)O[C@H](C)C[C@@H]1N(C)C,26*,22*,.,25*,19,14*,15,9
O=C(N/N=C/C(Br)=C/c1ccccc1)c1ccncc1,4,3,.,11,-8,.,.,.
Nc1nc(N)c2cc(CNc3ccc(Cl)c(Cl)c3)ccc2n1,58*,.,.,.,.,41*,36*,73*
